# A selection: hits, their analogues and other compounds. The true share with any hit is near 7.4%.
# FLuc inh – inhibitors of firefly (Photinus pyralis) luciferase | P08659 | purified P. pyralis luciferase, luminescence, biochemical | Potency, µM (series often up to 115 µM), actives largely listed as inhibitors | 76,000 compounds, 2.5% hits | AID 1347043; note: nearly all actives have a fitted effect of over 65% in size
# Target sequence (P08659 whole entry, looked up): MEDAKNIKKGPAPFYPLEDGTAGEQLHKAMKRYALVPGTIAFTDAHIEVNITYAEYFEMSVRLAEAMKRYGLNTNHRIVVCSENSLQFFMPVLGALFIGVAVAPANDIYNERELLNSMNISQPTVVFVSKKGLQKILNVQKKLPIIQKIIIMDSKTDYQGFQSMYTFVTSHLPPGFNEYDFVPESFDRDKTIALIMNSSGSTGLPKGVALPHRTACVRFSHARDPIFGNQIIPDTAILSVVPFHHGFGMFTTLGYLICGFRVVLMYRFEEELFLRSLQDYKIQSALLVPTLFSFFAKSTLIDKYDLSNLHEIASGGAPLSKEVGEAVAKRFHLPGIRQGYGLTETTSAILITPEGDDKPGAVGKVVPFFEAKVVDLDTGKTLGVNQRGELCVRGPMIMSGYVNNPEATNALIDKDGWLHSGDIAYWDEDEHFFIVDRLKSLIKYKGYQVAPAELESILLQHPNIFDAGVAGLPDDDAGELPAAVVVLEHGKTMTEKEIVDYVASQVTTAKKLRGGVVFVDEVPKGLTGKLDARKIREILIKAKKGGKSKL
#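 Purified P. pyralis luciferase (10nM final) in 50mM Tris acetate pH 7.5, 10mM Mg acetate, 0.01% Tween-20, 0.05% BSA with 10uM D-luciferin and 10uM ATP. Compounds titrated qHTS. Luminescence imaged on CCD.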
# SNCA expr inh – SNCA gene expression inhibition. HEK-293 SNCA-luciferase knock-in, luminescence, 24 h. Potency, µM (doses to about 57.2 µM), inactives show at the top dose activity change, negative = inhibition, hits mostly inhibitors. 140,000 compounds, 0.17% hits. AID 1671194;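 note: plate controls were DMSO cells for no effect and cell-free wells for full effect; nearly all actives have a fitted effect of over 45% in size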
# hNpr1 antagonist – human Npr1 receptor antagonism; P16066; 76,000 compounds, 1.6% hits; Potency, µM (doses to about 46.3 µM), without a hit: at the top dose activity change, negative = inhibition, usual class: inhibitors; HEK293 hNpr1 GloSensor cGMP, ANP-stimulated luminescence; AID 1347048; calls by dose curve; note: nearly all actives have a fitted effect of over 60% in size
#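 HEK293 cells stably expressing human Npr1 and cGMP GloSensor pGS-40F, loaded 2 h with 2% GloSensor reagent, given compound 30 min at room temperature. Luminescence read before and 20 min after 0.1 nM hNppA.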
# NIH3T3 tox – cytotoxic compounds in NIH 3T3 cells; Potency, µM (doses to about 96.7 µM), inactives show at the highest dose activity change, negative = cytotoxicity, usual class: inhibitors; 94,000 compounds, 4.3% hits; NIH 3T3 viability, CellTiter-Glo ATP luminescence, 48-72 h; note: nearly all actives have a fitted effect of over 55% in size
#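 ATP-dependent luminescence (CellTiter-Glo) served as the viability signal for NIH 3T3 cells treated with compound for 48 or 72 hr at 37 °C.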
# HEK293 tox – HEK 293 cell cytotoxicity | AID 1345083 | HEK 293 viability, ATP luminescence (CellTiter-Glo), 48-72 h | Potency, µM (top dose mostly 115 µM), inactives show at the top dose activity change, negative = cytotoxicity, actives largely listed as inhibitors | 94,000 compounds, 6.6% hits; note: nearly all actives have a fitted effect of over 60% in size
#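 HEK 293 cells seeded at 250 cells/well were exposed to compound for 48 or 72 hr at 37 degree Celsius. Viability taken as ATP content by CellTiter-Glo luminescence.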
# HEK293 viab – counter-screen for SNCA expression inhibitors: cell viability; HEK-293-SNCA-luc viability, GF-AFC fluorescence, 24 h; Potency, µM (top dose mostly 57.1 µM), for inactives: top-dose activity change, negative = cytotoxicity, hits mostly cytotoxic; 150,000 compounds, 0.12% hits; AID 1671193;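 note: 0% = DMSO-treated cells and -100% = medium-only wells without cells; nearly all actives have a fitted effect of over 30% in size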
#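 HEK-293-SNCA-luc cells (1500/well) plated 24 h, then exposed 24 h to a dilution series; GF-AFC added 30 min at 37C, fluorescence 405/540 nm; normalised to medium-only and DMSO wells, Hill fit.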
# * marks the source's active call; other numbers are inactive results; i = inactive; ? = inconclusive; / = no result given; [ ] = another dose, or the depositor's remark. Unless noted, calls come from the whole dose curve; as a rule, active = well fitted curve in the direction sought with a large enough effect; inconclusive = small, poorly fitted or top-dose-only effect, or another doubt; inactive = no such curve, though single readings can be large; an effect the other way counts as inactive or inconclusive. Unless noted, % is set by controls: 0 for no effect and ±100 for the full control effect; potency is the fitted concentration of half-maximal effect.
SMILES,FLuc inh,SNCA expr inh,hNpr1 antagonist,NIH3T3 tox,HEK293 tox,HEK293 viab
CCN1c2cc(C(=O)Nc3cccc(Br)c3)ccc2C(=O)N2CCCCCC21 (stereo not given),i,?,-4%,28µM*,18µM*,21%[12.5 µM]
CNC(=O)CCn1ncc2cc(OCc3ccccc3-c3cccnc3)ccc21,i,0%[87.6 µM],-12%[70.6 µM],?,?,-4%[87.6 µM]
Cc1cccc(NC(=O)C2CCN(C(=O)c3ncn4c3COC(c3ccc(F)cc3)C4)CC2)c1C (stereo not given),?,12%,-2%,i,7%,6%
CN(Cc1cccc(CCN)c1)Cc1cnn(-c2ccc(F)cc2)c1,i,32%,1%,45µM*,?,?
CCCCc1cc(C[C@H]2CNCC[C@H]2CC(=O)N2CCC(Cc3ccccc3)CC2)no1,i,-8%,2%,28µM*,?,?
Cc1ccc(C2Cn3nnc(C(=O)N4CCC(C(=O)Nc5ccc(F)c(C)c5)CC4)c3CO2)cc1 (stereo not given),?,110%,-12%,i,5%,-4%
C=CCn1cc2c3c(cccc31)[C@H](CC(C)C)N[C@H](C(=O)N1CCOCC1)C2,?,14%[87.6 µM],-4%[70.6 µM],?,100µM*,-2%[87.6 µM]
Cc1ccc(-c2cccc(CN3CCCC(NC(=O)c4ccccc4C)C3)c2)cc1Cl (stereo not given),/,?,/,?,?,-7%
O=C1[C@@H]2C[C@@H](CN2Cc2ccc(Cl)cc2)Oc2ccccc2N1CC1CC1,i,?,-30%[70.6 µM],89µM*,89µM*,?
CCc1ccc(-n2nc(CO)c(C(=O)NCC(c3ccccc3)c3ccccc3)n2)cc1,/,10%,/,/,/,10%
c1cnc2nc([C@H]3CCN(C4CCCCC4)C3)[nH]c2c1,28µM*,138%[87.6 µM],4%[70.6 µM],2%[230 µM],-14%[230 µM],-5%[87.6 µM]
Cc1ccc(OCc2nc(C3CCCCN3C(=O)C3CC3)no2)cc1 (stereo not given),/,1%,/,?,?,4%
CCN(CC)CCOc1ccc(C(=C(Cl)c2ccccc2)c2ccccc2)cc1,/,-21%,/,/,/,2%
CC1=C[C@@H](CN2CCN(C)CC2)[C@H](C(C)C)C[C@H]1Cc1nnc(-c2ccc(C)cc2)o1,i,-18%[87.6 µM],-11%[70.6 µM],22µM*,28µM*,?
COc1ccc(-c2cc(-c3cnc4[nH]ccc4c3)cn3cncc23)cc1,?,13%[87.6 µM],-19%[70.6 µM],79µM*,?,-7%[87.6 µM]
Cc1ccc(S(=O)(=O)Nc2ccc(C)n(CC(=O)N3CCCCCC3)c2=O)cc1,i,-14%,-1%,i,4%,-2%
COc1ccccc1Cn1c(=O)c(C(=O)N2CCN(C(=O)Cc3ccc(F)cc3)CC2)nc2cccnc21,/,-5%,/,?,?,4%[12.5 µM]
CC(C)(C)C(=O)N1CCC[C@@H]1C(=O)N1CCCC(c2nc3ccncc3[nH]2)C1 (stereo not given in full),/,-23%,/,-14%,-9%,-7%
COC(=O)C1C(CC(C)=O)C=CC(O)C12Oc1cc(C)cc(O)c1C2=O (stereo not given),/,/,/,/,/,-7%
O=C(Nc1cccc(Cl)c1)C1CCCN(Cc2cccc(-c3cccs3)c2)C1 (stereo not given),/,/,/,?,40µM*,/
O=C1COc2ccc(OCC3CC3)nc2CN1Cc1ccc(C(F)(F)F)cc1,i,-13%[87.6 µM],-9%[70.6 µM],79µM*,79µM*,-1%[87.6 µM]
CNC(=O)c1cc(C)nc2onc(C3CCN(C(=O)Nc4ccccc4)C3)c12 (stereo not given),/,/,/,-2%,i,/
COc1ccc(C(=O)N2CCCC(C(=O)N3CCCC(c4nc5ncccc5[nH]4)C3)C2)cc1 (stereo not given),/,-1%,/,?,-33%,8%
COc1ccc(Nc2ccnc(N3CCC(C(=O)NCC(F)(F)F)CC3)n2)cc1,/,-3%,/,?,79µM*,-5%[12.5 µM]
CN(C)C(=O)c1ccnc(-c2nnc3ccc(NC4CCCCC4)nn23)c1,i,19%[87.6 µM],4%[70.6 µM],?,1%[172 µM],8%[87.6 µM]
CN(C)CCNC(=O)c1nc2nc(-c3ccccc3)c(-c3cccnc3)cc2n1C,i,?,0%[70.6 µM],?,?,-8%[87.6 µM]
O=C1CC2(CCN(Cc3ccc(F)cc3)CC2)Oc2ccccc2N1c1ccccc1,i,0%,0%,?,50µM*,-7%
O=C(NCc1ccccn1)c1ccc2c(c1)n(Cc1cccc(F)c1)c(=O)c1ccnn12,i,16%,-1%,?,?,11%
O=C1[C@@H]2C[C@@H](CN2Cc2ccccn2)Oc2ccccc2N1Cc1ccccc1,i,12%[87.6 µM],?,?,?,-8%[87.6 µM]

# Screens as filed in PubChem.
